# Measurements reported in PubChem BioAssay (EPA / NIEHS).
# Active and inactive are the calls of the source. The calls were made as follows: active = hit-call score of the fitted dose curve at least 0.9, where 1 is the maximum; inactive = score below 0.9.
# Read-out: Cyclin D1 (CCND1), CCND1 (gene 595)
# Assay: LTEA_HepaRG_CCND1: Life Technologies and Expression Analysis (LTEA) Assay for Cyclin D1 (CCND1) using HepaRG (AID 2283451);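 as to AC50: TaqMan qRT-PCR transcript level normalised to ACTB GAPDH and POLR2A housekeeping genes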
# Conditions: mRNA level, 48 h; actives raise or lower the signal
# Protocol: LTEA_HepaRG is a cell based, multiplexed-readout assay that uses HepaRG, a human liver cell line, with measurements taken at 48 hours after chemical dosing on a 96-well plate.LTEA_HepaRG_CCND1 is one of 102 assay component(s) measured in the LTEA HepaRG cell culture assay. It is a marker of Cell proliferation, survival, death.Data from the assay component LTEA_HepaRG_CCND1 was analyzed into 1 endpoint. This assay endpoint, LTEA_HepaRG_CCND1, was analyzed with bidirectional fitting relative to DMSO as the negative control and baseline of activity. Using a type of inducible reporter, measures of mRNA induction for gain or loss-of-signal activity can be used to understand regulation of transcription factor activity. To generalize the intended target to other relatable targets, this assay endpoint is annotated to the cell cycle intended target family, where the subfamily is Cell proliferation, survival, death.
# A total of 1060 chemcials from the ToxCast library were tested in eight-point concentration-response experiments. Cell culture and cytotoxicity assays were conducted at Thermo Fisher Scientific's Custom Services facility (Madison, WI). A single lot of human HepaRG cells (Thermo Fisher Scientific, Frederick, MD) was used for the cell culture experiments. 96-well format collagen type I coated plates of human HepaRG cells were prepared using established methods. Briefly, cryopreserved HepaRG cells were thawed, plated at a density of approximately 100,000 cells/well in HepaRG Thaw, Plate, and General Purpose media (HPRG770, Thermo Fisher Scientific), and incubated for 48 hours. 0.5% DMSO was selected as vehicle control to balance the requisite need of DMSO in HepaRG cultures to maintain differentiation (for example, baseline metabolism, proportions of hepatocytes vs. cholangiocytes), while enabling further hepatic receptor pathway activation (for example, PXR and CAR) in response to chemical exposure. 48 hours after plating, the culture medium was replaced with HepaRG Serum-Free Incudtion Media. Cells were exposed to each test chemical in duplicate and maintained in CO2 incubators for another 48 hours. Chemical plates were thawed to room temperature and 200x concentrations of treatment groups were prepared. 8-point conentration-reponse curves were made with the highest exposure at 100 uM, followed by half-log dilutions, all in 0.5% DMSO. Each test plate contained variouse controls, induction positive controls (1mM phenobarbital), cytotoxicity positive controls ([…] aflatoxin B1), vehicle controls (0.5% DMSO), and total lysis controls (0.5% DMSO). Cell morphology images were taken using an Essen IncuCyte FLR automated microscope, with six 96-well plates imaged in about 24 minutes. Images were captured and exported and JPEG files. Spent culture media was transfered to black-well plates for the LDH assay, and remaining media was sorted at -80 C for later use. Cells were treated with RLT buffer and frozen until shipped for gene expression analysis. Total RNA was isolated from the cell suspension in 75 uL of Buffer RLT (Qiagen, Germantown, MD 20874) by Quintiles/Expression Analysis (Durham, NC) using a custom isolation procedure. Total RNA from each plate well was transferred to a preamplification plate. Fluidigm's 96.96 Dynamic ArrayTM (Fluidigm, Amsterdam, the Netherlands) technology was used for gene expression analyses by quantitative reverse transcription polymerase chain reaction (qRT-PCR, performed by Quintiles/Expression Analysis, Durham, NC)89. Standard TaqManTM Assays (Applied Biosystems/ThermoFisher Scientific, Foster City, CA) were used to assess the expression of 93 genes selected based on their selectivity and sensitivity to important hepatic receptors known to be modulated by environmental chemicals; importance in human hepatocyte functionality; and hepatotoxicity. […]
Compound,AC50,outcome
NC(=O)N1C(=O)C(C(=O)c2cc(Cl)cs2)c2cc(F)c(Cl)cc21 (stereo not given),13.1 µM (active),–
c1ccc2c(c1)ccc1ccccc12,–,inactive
O=C(O)Cc1cc(I)c(Oc2cc(I)c(O)c(I)c2)c(I)c1,33.5 µM (active),–
CC(C)(C)c1cc(C(C)(C)C)c(O)c(C(C)(C)C)c1,–,inactive
CC(O)CO (stereo not given),–,inactive
CCCCCCCCOC(=O)CCCCCCCCC(=O)OCCCCCCCC,–,inactive
OCCC(F)(F)C(F)(F)C(F)(F)C(F)(F)C(F)(F)C(F)(F)C(F)(F)C(F)(F)F,–,inactive
CC(=O)NC1(c2cccc(F)c2)CCN(CC[C@@]2(c3ccc(Cl)c(Cl)c3)CN(c3ccccc3)C(=O)CO2)CC1,–,inactive
COCC(C)OCC(C)O (stereo not given),–,inactive
CN1CCN(c2ccccc2/C=C2\SCCN(c3ccc(Cl)c(Cl)c3)C2=O)CC1,–,inactive
O=[N+]([O-])c1ccc(O)cc1,–,inactive
NC(=O)N(O)[C@@H]1C=C[C@H](Oc2cccc(Oc3ccc(F)cc3)c2)C1,84.1 µM (active),–
CC(C)(C)CC(C)(C)c1ccc(O)c(-n2nc3ccccc3n2)c1,–,inactive
c1ccc2cc3c(ccc4ccccc43)cc2c1,9.56 µM (active),–
CCCOC(=O)c1ccc(O)cc1,–,inactive
CC(C)CCCCCCOC(=O)CCCCC(=O)OCCCCCCC(C)C,–,inactive
COC(=O)CCCCC(=O)OC,–,inactive
CC[C@H](c1ccc(O)cc1)[C@@H](CC)c1ccc(O)cc1,77 µM (active),–
CC#C[C@]1(O)CC[C@H]2[C@@H]3CCC4=CC(=O)CCC4=C3[C@@H](c3ccc(N(C)C)cc3)C[C@@]21C,86.2 µM (active),–
O=c1c(-c2ccc(O)cc2)coc2cc(O)ccc12,–,inactive

Compound,AC50,outcome
COCC(C)O (stereo not given),–,inactive
O=C(O)c1ccccc1C(c1ccc(O)cc1)c1ccc(O)cc1,–,inactive
O=C(OCCOCCOC(=O)c1ccccc1)c1ccccc1,–,inactive
OC1CCCCC1,–,inactive
N#C[C@@H]1CC(F)(F)CN1C(=O)CNC1CC2CCC(C1)N2c1ncccn1 (stereo not given in full),–,inactive
c1ccc2c(c1)Cc1ccccc1-2,–,inactive
OCCC(F)(F)C(F)(F)C(F)(F)C(F)(F)C(F)(F)C(F)(F)F,–,inactive
CN(C)C=O,–,inactive
CC[C@H](C)[C@@H](C(=O)O)n1sc2ccccc2c1=O,–,inactive
CCCCCCCCCCCCN1CCCC1=O,–,inactive
CCCCOCCO,–,inactive
CCCCCCC(=O)O,–,inactive
C=C(C)C(=O)OCCC(F)(F)C(F)(F)C(F)(F)C(F)(F)C(F)(F)C(F)(F)F,–,inactive
OC1CCC(C2CCCCC2)CC1 (stereo not given),–,inactive
C#C[C@]1(O)CC[C@H]2[C@@H]3CCC4=CC(=O)CC[C@@H]4[C@H]3CC[C@@]21C,–,inactive
Oc1cccc(O)c1,–,inactive
CCCCCCCC(=O)O,–,inactive
COc1ccc([N+](=O)[O-])cc1N,–,inactive
Nc1cccc2c(N)cccc12,–,inactive
CC(C)(C)c1ccc(O)c(C(C)(C)C)c1,–,inactive
